The whole screen tested about 330,000 compounds, of which about 1,900 (0.58%) were called active. Another 4% or so got no clear call; they are omitted. Only a sample is shown. Entries with a potency or affinity are not part of this list. A number with no mark means an inactive call. Cut-off read from the data, not from the text of the source: inconclusive = inhibition above about 70% without an active follow-up result; inactive = below that.

One may read the inhibition as the change of the read-out against control, counted positive when it falls.

A short description of the assay: M. tuberculosis growth inhibition, HTS (AID 449762).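 Note: bacterial growth assessed after seven days of incubation.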 Particulars: M. tuberculosis H37Rv growth inhibition, 7H9 media; at 25 µM; stronger effect = higher value.
With `CN1CCN(CCc2nc3cc(NC(=O)c4ccco4)ccc3n2C)CC1`, the inhibition was 3.05%. As for `O=S(=O)(NCCc1cn2ccccc2n1)c1ccc(F)c(C(F)(F)F)c1`, the inhibition was -2.32%.

On to `CCCOc1ccc(OCCn2nc(C(=O)O)c3ccccc3c2=O)cc1`, for which the inhibition was 1.16%. On to `O=c1[nH]c(=O)n(Cc2ccc(Oc3ccccc3)cc2)cc1Br`, for which the inhibition was 2.82%. In the case of `CC(C)C(=O)NNC(=O)CN1CCN(c2nc(-c3ccccc3)cs2)CC1` it was -10.4%; in that of `CCc1nnc(NC(=O)CN2CCN(c3ccccc3F)CC2)s1`, 5.55%. `CC(=O)Nc1cccc(C(=O)N2CCN(Cc3ccccc3)CC2)c1`: the inhibition is -9.84%. In the case of `COc1ccc(C(CC(=O)c2ccc(C)cc2)Nc2ccc([N+](=O)[O-])cc2)cc1` (stereo unspecified), the inhibition was 14.3%. In the case of `CC(=O)NC(CC(=O)c1ccc([N+](=O)[O-])cc1)C(Cl)(Cl)Cl` (stereo unspecified) it was 13.4%; in that of `CC(C)CC(=O)NC(Nc1ccc([N+](=O)[O-])cc1)C(Cl)(Cl)Cl` (stereo unspecified), 4.27%. `Cc1ccc(NCC(=O)c2ccc([N+](=O)[O-])cc2)cc1`: the inhibition was 8.11%. In the case of `OC(COc1ccc(Br)cc1)Cn1ccnc1` (stereo unspecified) it was -0.05%. On to `O=C(NN1CCOCC1)c1ccc(Cl)s1`, for which the inhibition is -0.84%.

For `O=C(COC(=O)C1CCC1)Nc1ncc(Cl)cc1Cl`, the inhibition was -10.9%.

`COc1ccc(N2CCN(c3ccc(NC(=O)C4CCCCC4)cc3C#N)CC2)cc1`: the inhibition is 7.01%. Regarding `Cc1cc(C)nc(Nc2ncn[nH]2)n1`, the inhibition is 6.87%.

For `Clc1ccc(CNc2ccc(CNc3ncn[nH]3)cc2)cc1`, the inhibition is 2.69%. On to `CC1C(=O)N2CCCc3cc(NC(=O)C(=O)NCCc4ccc(F)cc4)cc1c32` (stereo unspecified), for which the inhibition was 39.4%. Turning to `CC(C)c1nnc(NC(=O)CCC(=O)N2CCN(c3ccc(F)cc3)CC2)s1`, the inhibition was 6.66%. Take `CC(C)c1nnc(NC(=O)CCC(=O)N2CCN(c3cccc(Cl)c3)CC2)s1`: the inhibition is 25.5%.

As for `Cc1[nH]ncc1N=Cc1ccc([N+](=O)[O-])cc1`, the inhibition was 1.43%.

Take `CCOc1ccc(C(=O)CCC(=O)NCC(=O)Nc2c(C)cccc2C)cc1`: the inhibition is 3.97%. As to `O=C1CSC2(C(=O)N3CCCc4cccc2c43)N1c1cccc(C(F)(F)F)c1` (stereo unspecified), the inhibition is -2.03%.

For the compound `O=S(=O)(c1ccc(N2CC=C(c3ccccc3)CC2)nc1)N1CCCC1`, the inhibition is -10.8%. As for `N=C1C(c2nc3ccccc3[nH]2)=C(O)CN1NC(=O)COc1cccc(F)c1`, the figure is -2.89%. As for `N=C1C(c2nc3ccccc3s2)=C(O)CN1NC(=O)c1c[nH]c2ccccc12`, the figure is -0.06%; as for `CCN(CC)S(=O)(=O)c1ccc2c(c1)N(CC(=O)N1CCCC1)C(=O)CO2`, -1.21%; as for `Cc1cccc(-c2noc(-c3cc4ccccc4oc3=O)n2)c1`, -1.72%. Take `O=c1oc2ccccc2cc1-c1nc(-c2ccccc2)no1`: the inhibition is 23.8%.

On to `COC(=O)c1cn(-c2ccccc2)nc1-c1ccc(OC)c(OC)c1`, for which the inhibition is 3.81%. For `CC(C)Oc1ccc(C(=O)Nc2ccc(N3CCN(C(=O)c4ccco4)CC3)cc2)cc1`, the inhibition is 0.01%. As to `O=C(Nc1ccc(OCc2ccccc2)cc1)c1cccs1`, the inhibition is -4.87%.

For the compound `Cc1ccc(Nc2nc(N)c([N+](=O)[O-])c(N3CCC(C)CC3)n2)cc1C`, the inhibition was -4.24%. In the case of `Cc1cccc(Nc2nc(N)c([N+](=O)[O-])c(N3CCCC(C)C3)n2)c1` (stereo unspecified) it was 10.2%; in that of `CC(NC(=O)c1cccnc1)C(c1cccs1)N1CCN(c2ccccc2F)CC1` (stereo unspecified), -3.95%; in that of `O=Cc1ccc(Oc2ccc(F)cc2)nc1`, 0.87%. In the case of `CC(C)(C)c1ccc(Oc2ccc(N)cn2)cc1` it was 14.1%. As to `O=C(NCc1ccccc1Cl)c1cnc2n(c1=O)CCS2`, the inhibition was -6.04%.

Turning to `Cn1cccc1/C=C1\C(=O)NC(=O)N(Cc2ccccc2)C1=O`, the inhibition was 3.31%. As for `Cn1cccc1/C=C1/C(=O)NC(=O)N(Cc2ccc(F)cc2)C1=O`, the figure is 11.8%; as for `N=C1C(c2nc3ccccc3s2)=C(O)CN1C1CCCCC1`, 8.1%.

Turning to `COC(=O)c1cc(NC(=O)CN(C)C2CCS(=O)(=O)C2)cc(C(=O)OC)c1` (stereo unspecified), the inhibition is -0.88%. As for `COc1cc(N/N=C(\C)c2ccc(O)c(C)c2)nc(-c2ccccc2)n1`, the figure is 40.1%; as for `C/C(=N\Nc1nc(C)cc(-c2ccccc2)n1)c1ccccc1`, 9.83%. In the case of `CC(=O)CC(=O)NC(=NC1CCCCC1)Nc1nc(C)cc(C)n1` it was 43.2%.

Regarding `CN(C)P(=NC(=S)c1cccn1C)(N(C)C)N(C)C`, the inhibition is 0.74%. In the case of `Cc1ccc(-n2cccc2C(=O)NS(=O)(=O)c2ccc(C)cc2)cc1` it was -6.77%. As for `C#CC(=O)CCC1CCCN1C(=O)OC(C)(C)C` (stereo unspecified), the figure is 5.07%; as for `Cc1ccc(S(=O)(=O)N2CCOCC2)cc1NC(=O)COC(=O)C1(C)CC1(Cl)Cl` (stereo unspecified), 11.2%; as for `Cc1ccn2c(=O)cc(C)nc2c1`, -4.1%. Turning to `Cc1cc(=O)n2ccsc2n1`, the inhibition is 0.36%. In the case of `CC(=O)OCn1ncc(N2CCOCC2)c(Br)c1=O`, the inhibition was -0.34%. In the case of `CCOC(=O)c1cnn(CCOC(=O)c2ccc(F)cc2)c1NC(=O)c1ccc(F)cc1` it was 0.06%.

With `COc1cc(OC)cc(C(=O)NC2CCCN(Cc3ccc(Cl)cc3)C2)c1` (stereo unspecified), the inhibition is 7.21%.

Take `Cc1nnc(SCC(=O)NC(=O)NC(C)(C)C)n1N`: the inhibition is 4.56%. With `CC1(C)Cc2c(C#N)c(N3CCOCC3)nc(Cc3ccccc3)c2CO1`, the inhibition is 1.75%.

For `CCc1nc(N2CCN(C(=O)c3ccccc3)CC2)c(C#N)c2c1COC(C)(C)C2`, the inhibition was 15.8%. In the case of `COc1ccc(Cn2c(=O)[nH]c3cc(C(=O)NCCCN4CCCCC4)ccc3c2=O)cc1` it was -8.19%; in that of `CCC1Nc2ncnc(N3CCN(c4ccccn4)CC3)c2N(Cc2ccc(Cl)cc2)C1=O` (stereo unspecified), 8.22%. In the case of `Cc1ccccc1N1CCN(CCCN2C(=O)CC(=C(c3ccccc3)c3ccccc3)C2=O)CC1` it was 7.38%; in that of `O=C1CC(=C(c2ccccc2)c2ccccc2)C(=O)N1CCCN1CCN(c2cccc(Cl)c2)CC1`, 59.9%.

Source of the values: PubChem BioAssay AID449762 (Southern Research Specialized Biocontainment Screening …, 2010).
